A selection: hits, their analogues and other compounds. The true share with any hit is near 12%.
VP16 counter = Gal4-VP16 reporter inhibition counter-screen. AID 2546. Drosophila S2 Gal4-VP16 UAS-luciferase, luminescence, 20 h. 310,000 tested, 3.5% active. Potency, µM (highest dose often 53.6 µM), actives largely listed as inhibitors;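 also: Gal4-VP16 expression switched on by copper sulfate through the metallothionein promoter; nearly all actives have a fitted effect of over 50% in size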
ALDH1A1 block = inhibitors of human aldehyde dehydrogenase 1A1. AID 1030. Potency, µM (top dose mostly 75.3 µM), hits mostly inhibitors. Purified ALDH1A1, NADH fluorescence, propionaldehyde substrate. P00352. 220,000 tested, 7.3% active; active = well fitted inhibition curve with a large enough effect, not every such curve was filed as active; inconclusive = small, poorly fitted or top-dose-only effect, or another doubt; inactive = no such curve, though single readings can be large or run the other way
Sfp inh = inhibitors of Bacillus subtilis Sfp phosphopantetheinyl transferase; Potency, µM, usual class: inhibitors; 310,000 tested, 3.5% active; Biochemical Sfp PPTase activity, qHTS; Q9F4F7;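 also: the enzyme is Sfp with the accession as filed and its product quenches rhodamine fluorescence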
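With Hepes-Na pH 7.6 buffer containing 10 mM MgCl2, Sfp (15 nM) modified BHQ-2-YbbR (12.5 uM) using rhodamine-CoA (5 uM). Two reads 30 minutes apart at 525/598 nm yielded each well's rate.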
PLK1 PBD block = inhibitors of human PLK1 polo-box domain binding; Plk1 PBD binding of FITC phosphopeptide, fluorescence polarization; Potency, µM, most hits filed as inhibitors; P53350; 360,000 tested, 2.8% active; also: series mostly up to about 57 µM; nearly all actives have a fitted effect of over 65% in size
RORg inh = blocks mouse ROR gamma transcriptional activity; Drosophila S2 Gal4-RORgamma UAS-luciferase reporter, 20 h; Potency, µM (highest dose often 53.6 µM), most hits filed as inhibitors; 310,000 tested, 5.4% active; AID 2551; also: nearly all actives have a fitted effect of over 60% in size
Target sequence (P51450 whole entry, looked up, the tested form may be a part): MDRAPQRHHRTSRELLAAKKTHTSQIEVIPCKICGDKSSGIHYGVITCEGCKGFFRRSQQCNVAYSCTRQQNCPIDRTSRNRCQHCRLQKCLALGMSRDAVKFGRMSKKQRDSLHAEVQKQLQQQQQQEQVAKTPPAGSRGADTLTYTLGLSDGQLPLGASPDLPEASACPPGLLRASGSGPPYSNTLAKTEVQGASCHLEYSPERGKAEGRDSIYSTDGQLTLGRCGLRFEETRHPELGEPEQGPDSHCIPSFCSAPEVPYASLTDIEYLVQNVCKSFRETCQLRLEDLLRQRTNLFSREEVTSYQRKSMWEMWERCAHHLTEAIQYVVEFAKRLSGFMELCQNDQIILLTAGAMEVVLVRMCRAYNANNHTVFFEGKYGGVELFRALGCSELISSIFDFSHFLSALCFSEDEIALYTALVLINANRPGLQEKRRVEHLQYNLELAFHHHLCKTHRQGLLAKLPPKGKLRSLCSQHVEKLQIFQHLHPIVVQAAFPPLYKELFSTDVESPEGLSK
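ROR gamma transcriptional activity was tracked as Gal4-UAS luciferase output in stably transfected Drosophila Schneider cells, with compound added 1 hr before 700 uM copper sulfate induction and a 20 hr ambient-temperature incubation.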
Hits are given with their value; . = inactive; ? = inconclusive; / = not tested or not shown; [ ] = dose if it differs, or a comment. Unless noted, calls follow the shape of the dose curve; as a rule, active = well fitted curve in the direction sought with a large enough effect; inconclusive = small, poorly fitted or top-dose-only effect, or another doubt; inactive = no such curve, though single readings can be large; an effect the other way counts as inactive or inconclusive.

SMILES | VP16 counter | ALDH1A1 block | Sfp inh | PLK1 PBD block | RORg inh
COc1cccc(CNCCNC(=O)c2ccco2)c1OC | . | ? | ? | 18.9µM | .
N#CC1=C(N)SC2(CCCCC2)SC1c1ccccc1 (stereo not drawn) | ? | 25µM | 10µM | 21µM | 6.3µM
COc1ccc(-c2n[nH]c(=S)n2N)c(OC)c1 | . | 25µM | 35µM | 8.4µM | .
Cc1ccc2cccc(OCC(=O)Nc3cccc(S(=O)(=O)N4CCCC4)c3)c2n1 | / | / | / | . | /
CC1CCC/C(=N/Nc2nc3ccccc3s2)C1 (stereo not drawn) | ? | ? | ? | 30µM | 6.3µM
O=C(COC(=O)CN1C(=O)C2CC=CCC2C1=O)Nc1cccc([N+](=O)[O-])c1 (stereo not drawn) | / | / | / | . | /
Cc1ccc(NC(=O)N(C2=NCC(C)S2)c2ccccc2)cc1 (stereo not drawn) | / | / | / | . | /
C[C@@](N)(C(=O)O)c1ccc(P(=O)(O)O)cc1 | . | . | . | / | .
O=C1/C(=C\c2ccccn2)SC(=S)N1c1ccc(S(=O)(=O)Nc2nccs2)cc1 | . | / | 56.2µM | ? | .
N#C/C(C(=O)N1CCCCC1)=C1\Nc2ccccc2S1 | / | ? | . | . | .[0.365 µM]
Cc1ccc(Sc2c(C)[nH]n(C(C)(C)C)c2=O)cc1 | . | . | . | . | .
NS(=O)(=O)c1ccc(CCNC(=O)NC2(C(F)(F)F)Oc3ccccc3O2)cc1 | ? | . | . | . | 11.2µM
CCOc1ccc2nc(SCC(=O)Nc3cc4c(cc3C(C)=O)OCO4)[nH]c2c1 | . | 25.1µM | . | . | .
C/C(=C\CO)CCO | . | . | . | / | .
CC(C)CC(=O)NC(=S)Nc1sc2c(c1C(N)=O)CCC2 | . | 1.4µM | . | ? | .
CC(C)(C)OC(=O)N1CCN(C(=O)c2nc[nH]c2C(=O)N2CCN(c3ccccc3)CC2)CC1 | / | / | / | . | /
Cc1ccc(-c2c(C(=O)N(C)Cc3ccccc3)oc(=O)c3ccccc23)cc1 | ? | 1.78µM | ? | . | ?
O=C(CCSCc1ccccc1Cl)NCc1ccco1 | . | . | . | . | .
O=C(C1CCCO1)N1CCN(c2c3c(nc4cc(-c5ccc(F)cc5)nn24)CCC3)CC1 (stereo not drawn) | . | 22.4µM | . | . | .
COc1cccc(/C=C2/C(=O)NN(c3ccc(F)cc3)C2=O)c1 | . | / | ? | 5.3µM | .
CCNc1nc(NCC)n2c(SCC(=O)c3ccccc3F)nnc2n1 | . | . | . | . | .
CCOC(=O)c1ccc(OCC(=O)c2ccc(O)cc2O)cc1 | 1.1µM | . | . | . | 0.25µM
N#Cc1ccsc1NC(=O)c1cnccn1 | . | . | 50µM | . | ?
CNC(=S)N/N=C/c1ccc(C(C)C)cc1 | / | / | / | 3µM | /
COCCn1c(=S)[nH]c2cc(C(=O)NCCCN3CCOCC3)ccc2c1=O | . | 15.8µM | 79.4µM | . | .
SMILES | VP16 counter | ALDH1A1 block | Sfp inh | PLK1 PBD block | RORg inh
NC(=S)NNc1ccnc2cc(Cl)ccc12 | . | 1.4µM | . | 21µM | ?
Cc1ccc(C(=O)CCNc2ccc(Br)cc2)o1 | . | 11.2µM | . | . | .
COc1ccc(CC(=O)Nc2nc(OCC(F)(F)F)cnc2-c2ccc(Cl)cc2Cl)cc1 | / | / | / | . | /
CC1C(=O)NN=C1C(=O)N/N=C/c1ccco1 (stereo not drawn) | ? | . | . | 26.7µM | .
CCOc1ccc(OCc2ccc(C(=O)NCC3CCCO3)o2)cc1 (stereo not drawn) | . | . | . | . | .
CNS(=O)(=O)c1ccc(NC(=S)Nc2ccc3c(c2)OCO3)cc1 | . | 5µM | 45µM | 19µM | ?
Cc1nc2cc(-c3ccc(Cl)cc3)nn2c(NCCN(C)C)c1C | 5.62µM | ? | . | . | 1.26µM
COc1ccc(C(=O)N/C(=C/c2cccs2)C(=O)N2CCN(C)CC2)cc1 | / | / | / | . | /
COc1ccc(CNc2nc(-c3cccnc3)nn2S(C)(=O)=O)cc1 | . | ? | . | . | .
COc1ccc(S(=O)(=O)NC(C)c2ccc3c(c2)OCCO3)cc1 (stereo not drawn) | / | / | / | . | /
Cc1cc(-c2n[nH]c(=S)n2/N=C/c2sccc2C)n[nH]1 | ? | . | ? | . | .
CCOc1ccc(CSCCNC(=S)Nc2ccccc2)cc1 | 4.5µM | . | . | . | 6.3µM
COCCSc1nc2c(c(=O)[nH]c(=O)n2C)n1Cc1cccc(C)c1 | . | 14µM | . | . | .
O=C(NCc1cccnc1)c1ccc(Br)o1 | / | / | / | . | /
O=C(NC(=S)NCCc1ccccn1)c1ccccc1 | . | . | . | . | 13µM
O=C(Nc1cnccc1C(F)(F)F)NC1CCCCC1 | . | . | . | . | .
COc1ccc(-c2nc3ccccc3c(=O)n2CCCn2ccnc2)cc1 | . | 14µM | . | . | .
COc1ccc(N(C(C)=O)S(=O)(=O)c2cccc3cccnc23)cc1 | . | . | . | . | .
Cc1ccc(S(=O)(=O)COCCN2CCN(S(=O)(=O)c3ccc(C)cc3)CCC2=O)cc1 | . | . | . | / | .
CC(C)(C)c1ccc(-c2n[nH]c(=S)n2Cc2ccccc2)cc1 | 7.1µM | / | . | . | 2.2µM
COC(C(=O)N/N=C(\C)c1ccc(O)cc1)c1ccccc1 (stereo not drawn) | ? | / | . | . | .
COc1ccc(O[C@H]2C=C[C@@H](c3ccccc3)O[C@@H]2CO/N=C(\C)CCN2CCCc3nc(C)c(C)cc32)cc1 | .[10 µM] | .[13.5 µM] | . | / | .[10 µM]
CCOC(=O)C1(CCCc2ccccc2)CCN(C(=O)c2ocnc2C)CC1 | . | 0.891µM | . | . | .
N/C(=N\OC(=O)/C=C/c1ccccc1Cl)c1ccccn1 | .[10 µM] | ? | . | . | 11µM
N#CC1=C(N)C(C#N)(C#N)[C@H](c2cccnc2)[C@H]2CN(C(=O)OCc3ccccc3)CC=C12 | ? | ? | . | ? | ?
Cn1c(=S)[nH]c2sc3c(c2c1=O)CCC(C(C)(C)C)C3 (stereo not drawn) | 1µM | / | . | / | 0.316µM
CCc1cccc2c1NC(=O)[C@]21[C@@H]2C(=O)N(Cc3ccccc3)C(=O)[C@@H]2[C@@H]2CCCN21 | . | ? | . | . | .
CCCC(=O)NC(c1cccs1)c1cc(Cl)c2cccnc2c1O (stereo not drawn) | 0.5µM | ? | . | . | 0.4µM
CCOC(=O)C1(C)CCN1C(=O)c1cc(F)ccc1C (stereo not drawn) | / | / | / | . | /
C/C(=N\Nc1nc(N2CCCCCC2)nc(N2CCCCCC2)n1)c1ccccc1 | . | . | . | . | 3.2µM

Screening data (PubChem)
